Several values for one entry are separate records, joined by “and”; a condition that tells them apart may be missing. Equal entries are not always repeated. Where a structure was tested more than once in an assay, its records may differ in their call. Activity calls are given as the source filed them. Rule for the calls: active = hit-call score of the fitted dose curve at least 0.9, where 1 is the maximum; inactive = score below 0.9.
Tests used:
[1] = read-out: Interleukin-8 (IL8), CXCL8 (gene 3576); experiment: BSK_CASM3C_IL8: BioMAP Diversity Plus: CASM3C Assay for Interleukin-8 (IL8) Biomarker Activity (AID 2283042); conditions: primary human coronary artery smooth muscle cells; actives raise or lower the signal;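 note: IL-8 protein level quantified by ELISA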
[2] = read-out: Human Leukocyte Antigen - DR isotype (HLADR), HLA-DRA (gene 3122); experiment: BSK_CASM3C_HLADR: BioMAP Diversity Plus: CASM3C Assay for Human Leukocyte Antigen - DR isotype (HLADR) Biomarker Activity (AID 2283043); conditions: primary human coronary artery smooth muscle cells; actives raise or lower the signal;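 note: cell-surface HLA-DR protein level quantified by ELISA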
[3] = read-out: Macrophage colony-stimulating factor (MCSF), CSF1 (gene 1435); experiment: BSK_CASM3C_MCSF: BioMAP Diversity Plus: CASM3C Assay for Macrophage colony-stimulating factor (MCSF) Biomarker Activity (AID 2283044); conditions: primary human coronary artery smooth muscle cells; actives raise or lower the signal;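 note: M-CSF protein amount quantified by ELISA after 24 h exposure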
[4] = read-out: Low-density lipoprotein receptor (LDLR), LDLR (gene 3949); experiment: BSK_CASM3C_LDLR: BioMAP Diversity Plus: CASM3C Assay for Low-density lipoprotein receptor (LDLR) Biomarker Activity (AID 2283045); conditions: primary human coronary artery smooth muscle cells; actives raise or lower the signal;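 note: LDLR protein level on the cell surface quantified by ELISA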
[5] = read-out: Monocyte Chemoattractant Protein-1 (MCP1), CCL2 (gene 6347); experiment: BSK_CASM3C_MCP1: BioMAP Diversity Plus: CASM3C Assay for Monocyte Chemoattractant Protein-1 (MCP1) Biomarker Activity (AID 2283046); conditions: primary human coronary artery smooth muscle cells; actives raise or lower the signal;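 note: MCP-1 level quantified by ELISA 24 h after dosing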
[6] = BSK_CASM3C_Proliferation: Cell Proliferation Assessment in the BioMAP Diversity Plus: CASM3C Assay (AID 2283047); conditions: primary human coronary artery smooth muscle cells;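 note: sulforhodamine B total protein stain as relative cell number at 560 nm; sub-confluent cells exposed 48 h before staining; fitted both ways against DMSO so gain or loss of cell number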
[7] = read-out: Monokine induced gamma interferon (MIG), CXCL9 (gene 4283); experiment: BSK_CASM3C_MIG: BioMAP Diversity Plus: CASM3C Assay for Monokine induced gamma interferon (MIG) Biomarker Activity (AID 2283048); conditions: primary human coronary artery smooth muscle cells; actives raise or lower the signal;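 note: MIG protein level measured by ELISA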
[8] = read-out: serum amyloid A (SAA), SAA1 (gene 6288); experiment: BSK_CASM3C_SAA: BioMAP Diversity Plus: CASM3C Assay for serum amyloid A (SAA) Biomarker Activity (AID 2283049); conditions: primary human coronary artery smooth muscle cells; actives raise or lower the signal;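 note: SAA protein level quantified by ELISA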
[9] = BSK_CASM3C_SRB: Viability Assessment in the BioMAP Diversity Plus: CASM3C Assay (AID 2283050); conditions: primary human coronary artery smooth muscle cells
[10] = read-out: Thrombomodulin, THBD (gene 7056); experiment: BSK_CASM3C_Thrombomodulin: BioMAP Diversity Plus: CASM3C Assay for Thrombomodulin Biomarker Activity (AID 2283051); conditions: primary human coronary artery smooth muscle cells; actives raise or lower the signal;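 note: thrombomodulin protein level measured by ELISA 24 h after dosing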
[11] = read-out: Tissue Factor, F3 (gene 2152); experiment: BSK_CASM3C_TissueFactor: BioMAP Diversity Plus: CASM3C Assay for Tissue Factor Biomarker Activity (AID 2283052); conditions: primary human coronary artery smooth muscle cells; actives raise or lower the signal;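 note: cell surface tissue factor protein level read by ELISA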
[12] = read-out: Interferon-gamma inducible Protein 10 (IP10), CXCL10 (gene 3627); experiment: BSK_hDFCGF_IP10: BioMAP Diversity Plus: hDFCGF Assay for Interferon-gamma inducible Protein 10 (IP10) Biomarker Activity (AID 2283053); conditions: primary human foreskin fibroblasts; actives raise or lower the signal
Outline: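 Primary human foreskin fibroblasts exposed to chemicals for 24 h. IP-10 measured by ELISA; changes fitted bidirectionally against DMSO baseline.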

[13] = read-out: Urokinase-type plasminogen activator receptor (uPAR), PLAUR (gene 5329); experiment: BSK_CASM3C_uPAR: BioMAP Diversity Plus: CASM3C Assay for Urokinase-type plasminogen activator receptor (uPAR) Biomarker Activity (AID 2283054); conditions: primary human coronary artery smooth muscle cells; actives raise or lower the signal;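 note: cell-surface uPAR protein level quantified by ELISA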
[14] = read-out: Vascular cell adhesion molecule 1 (VCAM1), VCAM1 (gene 7412); experiment: BSK_CASM3C_VCAM1: BioMAP Diversity Plus: CASM3C Assay for Vascular cell adhesion molecule 1 (VCAM1) Biomarker Activity (AID 2283055); conditions: primary human coronary artery smooth muscle cells; actives raise or lower the signal;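 note: VCAM-1 protein level quantified by ELISA on the cells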
[15] = read-out: Collagen III, COL3A1 (gene 1281); experiment: BSK_hDFCGF_CollagenIII: BioMAP Diversity Plus: hDFCGF Assay for Collagen III Biomarker Activity (AID 2283056); conditions: primary human foreskin fibroblasts; actives raise or lower the signal
Outline: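 hDFCGF primary human dermal fibroblasts; 24 h chemical exposure; collagen III by ELISA; bidirectional curve fit vs DMSO baseline (gain or loss of signal).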

[16] = read-out: Epidermal growth factor receptor (EGFR), EGFR (gene 1956); experiment: BSK_hDFCGF_EGFR: BioMAP Diversity Plus: hDFCGF Assay for Epidermal growth factor receptor (EGFR) Biomarker Activity (AID 2283057); conditions: primary human foreskin fibroblasts; actives raise or lower the signal
Outline: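 Primary human foreskin fibroblasts (hDFCGF system), sampled 24 h after dosing; EGFR quantified by ELISA. Bidirectional fit relative to DMSO baseline; SRB total-protein staining in parallel cultures for cytotoxicity.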

[17] = read-out: Interleukin-8 (IL8), CXCL8 (gene 3576); experiment: BSK_hDFCGF_IL8: BioMAP Diversity Plus: hDFCGF Assay for Interleukin-8 (IL8) Biomarker Activity (AID 2283058); conditions: primary human foreskin fibroblasts; actives raise or lower the signal
Outline: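 ELISA read-out of IL-8 from primary human foreskin fibroblast cultures taken 24 h after dosing; values are bidirectional fits relative to DMSO vehicle.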

[18] = BSK_hDFCGF_Proliferation: Cell Proliferation Assessment in the BioMAP Diversity Plus: hDFCGF Assay (AID 2283059); conditions: primary human foreskin fibroblasts;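 note: curves fitted for both rise and fall of signal versus DMSO baseline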
Outline: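 Total protein read at 560 nm after 0.1% SRB staining of TCA-fixed human skin fibroblasts, […]. Activity is fitted in both directions relative to DMSO as baseline.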

[19] = read-out: Macrophage colony-stimulating factor (MCSF), CSF1 (gene 1435); experiment: BSK_hDFCGF_MCSF: BioMAP Diversity Plus: hDFCGF Assay for Macrophage colony-stimulating factor (MCSF) Biomarker Activity (AID 2283060); conditions: primary human foreskin fibroblasts; actives raise or lower the signal
Outline: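 ELISA read-out of M-CSF in human dermal foreskin fibroblast cultures, 24 h after chemical dosing; gain or loss of signal fitted bidirectionally relative to DMSO baseline.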

[20] = read-out: Tissue plasminogen activator (tPA), PLAT (gene 5327); experiment: BSK_BE3C_tPA: BioMAP Diversity Plus: BE3C Assay for Tissue plasminogen activator (tPA) Biomarker Activity (AID 2283041); conditions: primary human bronchial epithelial cells; actives raise or lower the signal
Outline: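 Primary human bronchial epithelial cells in the BE3C system, exposed to compound for 24 h. tPA was quantified by ELISA; DMSO served as baseline, with gain or loss of signal fitted. Cytotoxicity checked in parallel cultures by SRB total-protein staining.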

Measured: AC50

O=C(O)CCC(F)(F)C(F)(F)C(F)(F)C(F)(F)C(F)(F)C(F)(F)F
not listed: [20]
inactive: all other assays above

O=C(NCc1ncc(C(F)(F)F)cc1Cl)c1c(Cl)cccc1Cl
not listed: [18]
inactive: all other assays above

O=C(O)CCC(F)(F)C(F)(F)C(F)(F)C(F)(F)C(F)(F)F
active: [19] 0.22 µM
inactive: [20] | [1] | [2] | [3] | [4] | [5] | [6] | [7] | [8] | [9] | [10] | [11] | [12] | [13] | [14] | [15] | [16] | [17] | [18] | [19]

O=C(NO)c1ccccc1
active: [3] 2.51 µM | [18] 3.81 µM
inactive: all other assays above

O=P(O)(O)CCC(F)(F)C(F)(F)C(F)(F)C(F)(F)C(F)(F)C(F)(F)C(F)(F)C(F)(F)F
active: [20] 1.08 µM and 5.14 µM | [6] 9.07 µM | [15] 11.7 µM and 9.02 µM | [16] 29 µM
inactive: [1] | [2] | [3] | [4] | [5] | [6] | [7] | [8] | [9] | [10] | [11] | [12] | [13] | [14] | [16] | [17] | [19]

O=C1NS(=O)(=O)c2ccccc21
active: [14] 0.15 µM
inactive: [1] | [2] | [3] | [4] | [5] | [6] | [7] | [8] | [9] | [10] | [11] | [12] | [13] | [14] | [15] | [16] | [17] | [19]

CC(=O)Nc1ccc(O)cc1
not listed: [20]
inactive: all other assays above

CC(C)(C)c1ccc(O)c(O)c1
active: [10] 20 µM | [12] 32.3 µM | [14] 4.99 µM | [15] 34.7 µM | [19] 31.1 µM
not listed: [1] | [6] | [18]
inactive: all other assays above

Cc1cccc2c1ccc1ccccc12
not listed: [20]
inactive: all other assays above

COc1cccc(O)c1
not listed: [20]
inactive: all other assays above

CN(CCO)S(=O)(=O)C(F)(F)C(F)(F)C(F)(F)C(F)(F)C(F)(F)C(F)(F)C(F)(F)C(F)(F)F
active: [7] 0.0293 µM | [19] 0.0414 µM
inactive: [1] | [2] | [3] | [4] | [5] | [6] | [7] | [8] | [9] | [10] | [11] | [12] | [13] | [14] | [15] | [16] | [17] | [18] | [19]

O=C(O)C(F)(F)OC(F)(F)C(F)(F)OC(F)(F)C(F)(F)OC(F)(F)C(F)(F)C(F)(F)C(F)(F)F
active: [3] 48.1 µM | [4] 46.1 µM and 55.2 µM | [6] 51.1 µM and 56.6 µM | [8] 43.5 µM | [9] 55.1 µM and 45.3 µM | [12] 10.1 µM and 9.36 µM | [14] 24.8 µM and 30 µM | [15] 10.9 µM and 9.27 µM | [17] 21.9 µM and 21.2 µM | [19] 11.6 µM and 10.5 µM
inactive: [1] | [2] | [3] | [5] | [7] | [8] | [10] | [11] | [13] | [16]

CS(=O)(=O)c1ccc([C@@H](CC2CCCC2)C(=O)Nc2cnccn2)cc1Cl
active: [6] 26.9 µM | [13] 26.3 µM
not listed: [18]
inactive: all other assays above

O=C(c1ccccc1)c1ccccc1
not listed: [18]
inactive: all other assays above

CN(Cc1cnc2nc(N)nc(N)c2n1)c1ccc(C(=O)N[C@@H](CCC(=O)O)C(=O)O)cc1
inactive: [20] | [1] | [2] | [3] | [4] | [5] | [6] | [7] | [8] | [9] | [10] | [11] | [12] | [13] | [14] | [15] | [16] | [17] | [18] | [19]
active: [19] 2.65 µM

Cc1[nH]nc2c1N=C(c1ccccc1Cl)c1cc([N+](=O)[O-])ccc1N2
active: [2] 8.7 µM | [3] 0.581 µM | [6] 0.807 µM | [7] 7.47 µM | [8] 0.641 µM | [14] 9.37 µM | [16] 20 µM | [18] 0.187 µM
not listed: [20]
inactive: all other assays above

Oc1ccc(Cc2ccccc2O)cc1
active: [2] 10.8 µM | [14] 3.97 µM
inactive: [1] | [2] | [3] | [4] | [5] | [6] | [7] | [8] | [9] | [10] | [11] | [12] | [13] | [14] | [15] | [16] | [17] | [19]

O=S(=O)(O)C(F)(F)C(F)(F)C(F)(F)C(F)(F)C(F)(F)C(F)(F)C(F)(F)C(F)(F)C(F)(F)C(F)(F)F
active: [3] 13.3 µM | [7] 8.66 µM | [8] 13.3 µM and 20.4 µM | [10] 13.3 µM | [14] 3.55 µM and 2.65 µM
inactive: [1] | [2] | [3] | [4] | [5] | [6] | [7] | [9] | [10] | [11] | [12] | [13] | [15] | [16] | [17] | [19]

CN(C)CCOC(c1ccccc1)c1ccccc1
active: [12] 33.6 µM
not listed: [3] | [18] | [19]
inactive: all other assays above

CCOC(=O)CN[C@@H](C(=O)N1CC[C@H]1C(=O)NCc1ccc(/C(N)=N/O)cc1)C1CCCCC1
inactive: all assays above

CCCCCCCCCCCCCCC
not listed: [18]
inactive: all other assays above

O=P(O)(O)CCC(F)(F)C(F)(F)C(F)(F)C(F)(F)C(F)(F)C(F)(F)F
not listed: [18]
inactive: all other assays above

N=C(N)c1ccc(OCCCCCOc2ccc(C(=N)N)cc2)cc1
active: [1] 24.1 µM | [2] 17.5 µM | [3] 15 µM | [6] 12.4 µM | [12] 17.5 µM | [16] 29.1 µM | [17] 20.9 µM | [19] 20.6 µM
not listed: [13] | [18]
inactive: all other assays above

Reference: PubChem BioAssay (EPA / NIEHS)
